# Measured values from PubChem BioAssay.
# For some of these results: Results with a measured potency or affinity are listed apart. The source made the active and inactive calls.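 Rule for the calls, unless noted: active = thallium flux through the channel raised or lowered by more than 3 SD from vehicle-only wells, actives on both sides; inactive = the rest.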
# Assays:
# [1] = blockers of polyQ-driven CASP3 activation – cell-based (AID 1583); settings: polyglutamine-induced caspase-3 activation, cell assay; stronger effect = higher value;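 tested at 10 µM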
# [2] = yeast 75Q aggregation reduction – 75Q-TubU reporter (AID 1593); settings: Yeast 75Q polyglutamine aggregation reporter
# [3] = restoration of touch response, mutant HTT neurons – whole organism, C. elegans mechanosensory neurons, N-terminal huntingtin (AID 1599); settings: C. elegans polyQ-huntingtin mechanosensory neurons, stronger effect = higher value
# [4] = blockers of cytochrome c efflux from mitochondria – biochemical, purified mitochondria (AID 1603); settings: stronger effect = lower value;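 note: mouse liver mitochondria challenged with calcium chloride; signal normalized to the plate average as 100%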
# [5] = polyglutamine aggregate formation blockers (AID 1604); settings: polyglutamine-induced protein aggregation inhibition assay; stronger effect = higher value; tested at 2.5 µM
# [6] = glutamate transport activators, MN-1 cells, MN-1 cell line (AID 1612); settings: MN-1 motor neuron cells, stronger effect = higher value;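 note: tested at 1 µM final; 0% = mean of DMSO vehicle wells on each plate; positive means more glutamate uptake than control and negative means less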
# [7] = 75Q-TubH aggregate inhibition, S. cerevisiae, yeast (AID 1616); settings: S. cerevisiae 75Q-TubH polyglutamine aggregation suppression; stronger effect = higher value
# [8] = signal quenchers or enhancers, Cy5 substrate/SSB – biochemical, NIH Clinical Collection, E. coli SSB, artefact control for HCV NS3 helicase inhibitor project (AID 743268; call rule not given here); settings: Cy5-oligo bound E. coli SSB, fluorescence interference
# [9] = test system: Hepatitis C virus NS3 helicase; assay: blockers of NS3h binding to DNA – biochemical, fluorescence polarization, NIH Clinical Collection, primary screen (AID 743270; call rule not given here); settings: NS3 helicase binding to Cy5-dT15 DNA, stronger effect = higher value, concentration not given here
# [10] = target: Single-stranded DNA-binding protein (Escherichia coli (strain K12)) (UniProt P0AGE0); assay: SSB-ssDNA binding inhibitors – biochemical, fluorescence polarization, NIH Clinical Collection, counter-screen for HCV NS3 helicase inhibitor project (AID 743271; in the data active = inhibition above about 28%); settings: E. coli SSB-DNA binding, stronger effect = higher value, concentration not given here
# [11] = compounds distorting NS3 helicase fluorescence signal – biochemical, NIH Clinical Collection, artefact control for HCV NS3 helicase inhibitor project (AID 743272; call rule not given here;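 note: HCV NS3 helicase with a Cy5 labelled single stranded DNA probe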); settings: fluorescence interference counterscreen, HCV NS3 helicase assay; stronger effect = lower value
# [12] = growth inhibition, single agent or in combination, cell-based, chromothripsis tumors, cisplatin or BGB combos (AID 1671449; in the data active = inhibition above about 80%;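 note: cells exposed for 96 hours; 0% = vehicle DMSO and 100% = killing by high DMSO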); settings: LFS_MB_P medulloblastoma cells
# [13] = growth inhibition, single agent and combos, cell-based, chromothripsis tumors, cisplatin or BGB combos (AID 1671450; in the data active = inhibition above about 80%;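 note: cells exposed to compound for four days; 0% = vehicle DMSO and 100% = cell killing by high DMSO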); settings: HDN33 neuroblastoma cells, stronger effect = higher value
# [14] = growth inhibition, single agents and combos, HTB85, cell-based, BGB or cisplatin IC20 combos, synergistic combos for chromothripsis tumors (AID 1671453; in the data active = inhibition above about 80%;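 note: cells exposed for 96 hours before readout; 0% = vehicle DMSO and 100% = high DMSO killing control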); settings: HTB85 osteosarcoma cells, drug combinations, stronger effect = higher value
# [15] = target: Calcium-activated potassium channel subunit alpha-1 (Homo sapiens) + Leucine-rich repeat-containing protein 26 (Homo sapiens) (UniProt Q12791+Q2I0M4); assay: BK channel mutant inhibitors and activators – cell-based, U2OS BacMam, thallium flux, beta subunits, selectivity assay, profiling panel (AID 1259406); settings: U2OS BacMam BK variants, F380Y/Slo1WT/gamma1, at 30 µM;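 note: initial slope of Thallos dye fluorescence rise after thallium is added; log ratio against the mean of 0.3% DMSO vehicle wells on the same plate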
# Chain of Calcium-activated potassium channel subunit alpha-1 (Homo sapiens) + Leucine-rich repeat-containing protein 26 (Homo sapiens) (Q2I0M4 whole entry, looked up, one chain of several): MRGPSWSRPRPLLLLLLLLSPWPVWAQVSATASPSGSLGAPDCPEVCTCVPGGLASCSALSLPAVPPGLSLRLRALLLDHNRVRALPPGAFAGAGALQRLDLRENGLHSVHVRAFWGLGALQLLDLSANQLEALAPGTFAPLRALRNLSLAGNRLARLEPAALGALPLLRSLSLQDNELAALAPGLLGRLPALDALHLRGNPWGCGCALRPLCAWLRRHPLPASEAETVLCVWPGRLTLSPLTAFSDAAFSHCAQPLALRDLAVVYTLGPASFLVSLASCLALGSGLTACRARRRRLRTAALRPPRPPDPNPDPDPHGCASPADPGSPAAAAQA
# R275C = assay: as above; settings: U2OS BacMam BK variants, at 30 µM
# R275C/beta1 = assay: as above; settings: U2OS BacMam BK variants, at 30 µM
# R275C/beta2Delta = assay: as above; settings: U2OS BacMam BK variants, at 30 µM
# R275C/beta4 = assay: as above; settings: U2OS BacMam BK variants, at 30 µM
# R275C/Slo1WT/beta2 = assay: as above; settings: U2OS BacMam BK variants, at 30 µM
structure (smiles),measurement,setting,value
O=C1c2c(O)ccc(O)c2C(=O)c2c(NCCNCCO)ccc(NCCNCCO)c21,inhibition,[1],63.3%
same,score,[2],-2.9
same,rescue above control,[3],0
same,cytochrome c release ratio,[4],3.49
same,inhibition of aggregation,[5],52.2%
same,glutamate uptake change,[6],-30.1%
same,aggregation suppression score,[7],-1.69
same,fluorescence ratio,[8],0.74 (active)
same,inhibition,[9],128% (active)
same,inhibition,[10],121% (active)
same,fluorescence ratio,[11],0.92 (inactive)
same,inhibition,"[12]; at 0.5 µM, stronger effect = higher value",-22.5% (inactive)
same,inhibition,"[12]; measured here: combination with BGB IC20, at 0.005 µM",-15.5%
same,inhibition,"[12]; measured here: combination with BGB IC40, at 0.005 µM",-3.49%
same,inhibition,"[12]; measured here: combination with BGB IC40, at 0.05 µM",-28%
same,inhibition,"[12]; measured here: combination with cisplatin, at 0.5 µM, stronger effect = higher value",-39.3%
same,inhibition,"[12]; measured here: combination with cisplatin, at 5 µM, stronger effect = higher value",106%
same,inhibition,"[13]; BGB combo, at 5 µM",98.9%
same,inhibition,[13]; at 0.5 µM,60.1% (inactive)
same,inhibition,"[13]; cisplatin combo, at 5 µM",99.3%
same,inhibition,"[13]; measured here: with BGB IC20 combination, at 0.5 µM",57.7%
same,inhibition,"[13]; measured here: with cisplatin IC20 combination, at 0.5 µM",53.6%
same,inhibition,"[13]; single agent, at 5 µM",99.3%
same,inhibition,[14]; at 0.5 µM,94.8% (active)
same,inhibition,"[14]; measured here: with BGB IC20, at 0.5 µM",90.1%
same,inhibition,"[14]; measured here: with BGB IC20, at 5 µM",99.7%
same,inhibition,"[14]; measured here: with cisplatin IC20, at 0.5 µM",97.6%
same,inhibition,"[14]; measured here: with cisplatin IC20, at 5 µM",99.8%
same,inhibition,"[14]; single agent, at 5 µM",99.8%
same,log fold change Tl+ flux,[15],-0.0507 (inactive)
same,log fold change Tl+ flux,R275C,-0.0256 (inactive)
same,log fold change Tl+ flux,R275C/beta1,-0.052 (inactive)
same,log fold change Tl+ flux,R275C/beta2Delta,-0.0164 (inactive)
same,log fold change Tl+ flux,R275C/beta4,-0.0611 (inactive)
same,log fold change Tl+ flux,R275C/Slo1WT/beta2,-0.0613 (inactive)
CC(C)C(=O)Nc1ccc([N+](=O)[O-])c(C(F)(F)F)c1,inhibition,[1],28.6%
same,score,[2],0.95
same,rescue above control,[3],0
same,cytochrome c release ratio,[4],0.83
same,inhibition of aggregation,[5],22.5%
same,glutamate uptake change,[6],-7.31%
same,aggregation suppression score,[7],0.664
same,fluorescence ratio,[8],0.94 (inactive)
same,inhibition,[9],-1.36% (inactive)
same,inhibition,[10],2.57% (inactive)
same,fluorescence ratio,[11],0.88 (inactive)
same,log fold change Tl+ flux,[15],-0.0492 (inactive)
same,log fold change Tl+ flux,R275C,-0.0976 (active)
same,log fold change Tl+ flux,R275C/beta1,-0.0165 (inactive)
same,log fold change Tl+ flux,R275C/beta2Delta,0.0539 (inactive)
same,log fold change Tl+ flux,R275C/beta4,-0.0876 (inactive)
same,log fold change Tl+ flux,R275C/Slo1WT/beta2,-0.0286 (inactive)
COc1ccccc1OCCNCC(O)COc1cccc2[nH]c3ccccc3c12 (centres undefined),fluorescence ratio,[8],0.92 (inactive)
same,inhibition,[9],1.19% (inactive)
same,inhibition,[10],6.83% (inactive)
same,fluorescence ratio,[11],0.94 (inactive)
same,log fold change Tl+ flux,[15],0.204 (active)
same,log fold change Tl+ flux,R275C,-0.174 (active)
same,log fold change Tl+ flux,R275C/beta1,0.386 (active)
same,log fold change Tl+ flux,R275C/beta2Delta,0.0657 (inactive)
same,log fold change Tl+ flux,R275C/beta4,0.216 (active)
same,log fold change Tl+ flux,R275C/Slo1WT/beta2,0.0443 (inactive)
NNC(=O)c1ccncc1,inhibition,[1],-15%
same,score,[2],1.32
same,rescue above control,[3],-6.58
same,cytochrome c release ratio,[4],1.2
same,inhibition of aggregation,[5],30.1%
same,glutamate uptake change,[6],-15.1%
same,aggregation suppression score,[7],1.6
same,fluorescence ratio,[8],1.01 (inactive)
same,inhibition,[9],-2.27% (inactive)
same,inhibition,[10],3.34% (inactive)
same,fluorescence ratio,[11],0.93 (inactive)
same,log fold change Tl+ flux,[15],0.0222 (inactive)
same,log fold change Tl+ flux,R275C,0.00765 (inactive)
same,log fold change Tl+ flux,R275C/beta1,-0.00353 (inactive)
same,log fold change Tl+ flux,R275C/beta2Delta,0.0339 (inactive)
same,log fold change Tl+ flux,R275C/beta4,0.0039 (inactive)
same,log fold change Tl+ flux,R275C/Slo1WT/beta2,-0.0323 (inactive)
